This is an account of results in article PMC7862700, “An all-to-all approach to the identification of sequence-specific readers for epigenetic DNA modifications on cytosine”.

Holding throughout (test): DAPPL (digital affinity profiling via proximity ligation, sequencing); 10 mM Tris-HCl pH 7.5, 50 mM NaCl, 1 mM DTT, 4% glycerol, room temperature, 30 min; GST-TFs on glutathione beads, 16-mer random dsDNA library, 0.1% formaldehyde crosslink after washing; high values mean tight binding
One assay deals with T1, FEV (Homo sapiens, UniProt Q99581 1-238).
T1 sequence: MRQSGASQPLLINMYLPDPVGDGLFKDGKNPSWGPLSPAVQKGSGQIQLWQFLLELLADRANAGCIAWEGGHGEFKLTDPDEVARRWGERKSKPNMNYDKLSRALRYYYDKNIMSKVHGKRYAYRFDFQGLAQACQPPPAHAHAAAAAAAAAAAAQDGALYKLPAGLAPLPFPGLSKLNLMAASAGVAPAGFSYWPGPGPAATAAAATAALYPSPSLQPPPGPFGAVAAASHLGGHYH
The note with it: protein: recombinant; tags: N-terminal GST; dsDNA, one strand shown. Summed up:
(§1)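 Binding signal is defined as a hexamer's read frequency for one factor over its frequency for the tag-only sample. To obtain reads, GST-fused human transcription factors were expressed in yeast, captured on glutathione beads, barcoded with DNA and pooled with that sample. Pools met 200 nmole of a 16-mer random double-stranded DNA library in Tris/NaCl/DTT/glycerol buffer for 30 min at room temperature before washing, 0.1% formaldehyde crosslinking, proximity ligation (BsaI/T4 ligase, 1 h, 37 °C), PCR and Illumina NextSeq500 sequencing.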

A further assay has as its target ETV5 (Homo sapiens, UniProt P41161 1-510). The following applies: protein: recombinant; tags: N-terminal GST; dsDNA, one strand shown. The essentials:
as §1

A further assay has as its target HSF1 (Homo sapiens, UniProt Q00613 1-529). The following applies: protein: recombinant; tags: N-terminal GST; chain copies: 3; dsDNA, one strand shown. Summed up:
as §1

Another assay deals with T2, SPIC (Homo sapiens, UniProt Q8N5J4 1-248).
T2 sequence: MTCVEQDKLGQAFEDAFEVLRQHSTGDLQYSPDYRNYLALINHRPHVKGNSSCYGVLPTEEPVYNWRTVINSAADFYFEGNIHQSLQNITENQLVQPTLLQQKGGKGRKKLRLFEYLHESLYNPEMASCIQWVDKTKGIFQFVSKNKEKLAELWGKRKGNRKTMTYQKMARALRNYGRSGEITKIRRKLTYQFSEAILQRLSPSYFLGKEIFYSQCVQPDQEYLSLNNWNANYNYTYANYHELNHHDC
The note with it: protein: recombinant; tags: N-terminal GST; dsDNA, one strand shown. The essentials:
as §1

The next assay addresses ELF4 (Homo sapiens, UniProt Q99607 1-663). The following applies: protein: recombinant; tags: N-terminal GST; dsDNA, one strand shown. The essentials:
as §1

The next assay has as its target T3, ELK4 (Homo sapiens, UniProt P28324-2 1-405).
T3 sequence: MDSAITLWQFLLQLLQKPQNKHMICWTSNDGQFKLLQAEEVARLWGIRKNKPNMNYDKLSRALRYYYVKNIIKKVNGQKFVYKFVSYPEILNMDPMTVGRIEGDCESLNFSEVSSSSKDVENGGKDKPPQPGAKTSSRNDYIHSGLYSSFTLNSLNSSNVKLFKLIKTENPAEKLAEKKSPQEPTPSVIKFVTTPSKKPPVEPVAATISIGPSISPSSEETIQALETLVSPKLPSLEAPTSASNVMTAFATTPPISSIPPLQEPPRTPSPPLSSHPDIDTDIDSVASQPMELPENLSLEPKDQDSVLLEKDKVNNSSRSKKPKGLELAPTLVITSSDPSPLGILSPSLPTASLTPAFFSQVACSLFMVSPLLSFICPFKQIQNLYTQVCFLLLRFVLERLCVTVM
The following applies: protein: recombinant; tags: N-terminal GST; dsDNA, one strand shown. Summed up:
as §1

The target of another assay is T4, ETV2 (Homo sapiens, UniProt O00321 1-342).
T4 sequence: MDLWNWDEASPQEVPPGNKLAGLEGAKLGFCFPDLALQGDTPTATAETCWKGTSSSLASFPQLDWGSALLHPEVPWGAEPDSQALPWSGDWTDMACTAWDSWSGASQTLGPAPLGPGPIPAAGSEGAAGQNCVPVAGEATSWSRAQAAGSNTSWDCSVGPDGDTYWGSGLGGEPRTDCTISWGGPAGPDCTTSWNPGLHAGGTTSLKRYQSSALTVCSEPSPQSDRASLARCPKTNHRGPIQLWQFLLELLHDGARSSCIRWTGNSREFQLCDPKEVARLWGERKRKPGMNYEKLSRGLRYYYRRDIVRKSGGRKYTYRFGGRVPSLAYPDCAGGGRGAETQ
The following applies: protein: recombinant; tags: N-terminal GST; dsDNA, one strand shown. The essentials:
as §1

The next assay concerns the target T5, ELF3 (Homo sapiens, UniProt P78545 1-371).
T5 sequence: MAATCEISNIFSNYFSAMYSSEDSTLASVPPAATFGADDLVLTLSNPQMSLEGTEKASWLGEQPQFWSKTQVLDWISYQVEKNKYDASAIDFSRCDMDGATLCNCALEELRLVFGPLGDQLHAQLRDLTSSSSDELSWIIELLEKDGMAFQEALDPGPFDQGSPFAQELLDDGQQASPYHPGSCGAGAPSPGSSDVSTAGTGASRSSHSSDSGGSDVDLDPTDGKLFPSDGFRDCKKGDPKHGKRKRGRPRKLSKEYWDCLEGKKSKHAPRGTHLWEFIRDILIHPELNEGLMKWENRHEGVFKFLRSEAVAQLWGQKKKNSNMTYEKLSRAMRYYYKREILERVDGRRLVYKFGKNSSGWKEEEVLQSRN
The following applies: protein: recombinant; tags: N-terminal GST; dsDNA, one strand shown. The essentials: as §1

The target in another assay is CRX (Homo sapiens, UniProt O43186 1-299). The following applies: protein: recombinant; tags: N-terminal GST; dsDNA, one strand shown. Summed up:
as §1

The next assay addresses ETV1 (Homo sapiens, UniProt P50549 1-477). The note with it: protein: recombinant; tags: N-terminal GST; dsDNA, one strand shown. Summed up: as §1
A further assay concerns the target T6, ERF (Homo sapiens, UniProt P50548 1-548).
T6 sequence: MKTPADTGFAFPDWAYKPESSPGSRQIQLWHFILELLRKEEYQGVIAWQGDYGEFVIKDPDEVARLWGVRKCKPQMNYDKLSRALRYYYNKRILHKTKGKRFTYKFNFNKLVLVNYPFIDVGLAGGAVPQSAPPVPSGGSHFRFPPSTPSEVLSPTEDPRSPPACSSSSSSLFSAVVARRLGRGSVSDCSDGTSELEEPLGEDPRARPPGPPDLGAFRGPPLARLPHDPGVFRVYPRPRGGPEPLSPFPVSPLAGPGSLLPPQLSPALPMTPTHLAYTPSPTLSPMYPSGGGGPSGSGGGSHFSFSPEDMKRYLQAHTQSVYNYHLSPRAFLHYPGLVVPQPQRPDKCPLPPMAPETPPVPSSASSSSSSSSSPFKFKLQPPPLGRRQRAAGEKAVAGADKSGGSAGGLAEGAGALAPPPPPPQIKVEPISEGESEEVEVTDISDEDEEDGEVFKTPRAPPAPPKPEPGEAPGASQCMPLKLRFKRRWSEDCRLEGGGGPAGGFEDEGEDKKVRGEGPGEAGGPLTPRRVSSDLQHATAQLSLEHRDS
The note with it: protein: recombinant; tags: N-terminal GST; dsDNA, one strand shown. Summed up: as §1

The next assay addresses T7, ETV3L (Homo sapiens, UniProt Q6ZN32 1-361).
T7 sequence: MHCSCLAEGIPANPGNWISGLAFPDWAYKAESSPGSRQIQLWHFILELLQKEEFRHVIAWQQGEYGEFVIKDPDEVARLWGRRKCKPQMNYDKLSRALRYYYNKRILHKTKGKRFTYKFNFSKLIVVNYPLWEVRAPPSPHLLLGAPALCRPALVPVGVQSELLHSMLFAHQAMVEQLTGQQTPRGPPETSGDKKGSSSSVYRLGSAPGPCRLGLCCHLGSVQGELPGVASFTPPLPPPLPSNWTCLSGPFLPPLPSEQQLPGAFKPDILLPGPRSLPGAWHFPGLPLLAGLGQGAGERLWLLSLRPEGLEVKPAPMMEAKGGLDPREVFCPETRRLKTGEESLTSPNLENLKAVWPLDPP
The following applies: protein: recombinant; tags: N-terminal GST; dsDNA, one strand shown. The essentials: as §1

For the next assay, the target named is T8, ETS2 (Homo sapiens, UniProt P15036 1-469).
T8 sequence: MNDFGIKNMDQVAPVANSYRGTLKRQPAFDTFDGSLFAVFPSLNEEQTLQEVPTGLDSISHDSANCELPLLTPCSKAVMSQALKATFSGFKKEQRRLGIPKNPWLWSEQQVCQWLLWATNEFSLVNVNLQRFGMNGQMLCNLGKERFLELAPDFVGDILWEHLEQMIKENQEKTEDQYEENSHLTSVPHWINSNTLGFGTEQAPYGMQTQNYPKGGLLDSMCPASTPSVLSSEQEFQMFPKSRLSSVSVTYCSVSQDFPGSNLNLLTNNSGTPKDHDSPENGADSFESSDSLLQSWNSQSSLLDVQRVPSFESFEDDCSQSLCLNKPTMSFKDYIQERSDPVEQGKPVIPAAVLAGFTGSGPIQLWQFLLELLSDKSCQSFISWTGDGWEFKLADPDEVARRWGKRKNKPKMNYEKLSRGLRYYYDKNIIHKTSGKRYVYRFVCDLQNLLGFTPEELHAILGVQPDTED
The following applies: protein: recombinant; tags: N-terminal GST; dsDNA, one strand shown. The essentials: as §1

The next assay deals with T9, SPDEF (Homo sapiens, UniProt O95238 1-335).
T9 sequence: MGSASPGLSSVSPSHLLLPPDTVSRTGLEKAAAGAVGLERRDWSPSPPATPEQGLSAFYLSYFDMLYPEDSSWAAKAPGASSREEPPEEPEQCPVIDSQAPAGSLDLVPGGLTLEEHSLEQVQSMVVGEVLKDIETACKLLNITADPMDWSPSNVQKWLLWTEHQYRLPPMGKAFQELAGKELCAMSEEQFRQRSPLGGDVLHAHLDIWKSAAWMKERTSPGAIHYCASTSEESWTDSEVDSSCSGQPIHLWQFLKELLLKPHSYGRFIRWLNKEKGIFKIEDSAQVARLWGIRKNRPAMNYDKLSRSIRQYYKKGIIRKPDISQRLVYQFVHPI
The note with it: protein: recombinant; tags: N-terminal GST; dsDNA, one strand shown. The essentials:
as §1

The target in another assay is T10, ETV7 (Homo sapiens, UniProt Q9Y603 1-341).
T10 sequence: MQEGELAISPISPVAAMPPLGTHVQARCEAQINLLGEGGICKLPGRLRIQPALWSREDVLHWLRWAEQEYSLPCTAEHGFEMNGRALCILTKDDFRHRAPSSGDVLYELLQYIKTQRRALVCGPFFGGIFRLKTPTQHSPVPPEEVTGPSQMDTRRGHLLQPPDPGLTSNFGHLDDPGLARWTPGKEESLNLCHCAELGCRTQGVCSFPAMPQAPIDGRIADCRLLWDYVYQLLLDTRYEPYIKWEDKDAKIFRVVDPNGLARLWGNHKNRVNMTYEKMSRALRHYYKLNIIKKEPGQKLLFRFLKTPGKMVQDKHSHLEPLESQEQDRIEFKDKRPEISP
The note with it: protein: recombinant; tags: N-terminal GST; dsDNA, one strand shown. Summed up:
as §1

A further assay has as its target T11, ELF5 (Homo sapiens, UniProt Q9UKW6-2 1-255).
T11 sequence: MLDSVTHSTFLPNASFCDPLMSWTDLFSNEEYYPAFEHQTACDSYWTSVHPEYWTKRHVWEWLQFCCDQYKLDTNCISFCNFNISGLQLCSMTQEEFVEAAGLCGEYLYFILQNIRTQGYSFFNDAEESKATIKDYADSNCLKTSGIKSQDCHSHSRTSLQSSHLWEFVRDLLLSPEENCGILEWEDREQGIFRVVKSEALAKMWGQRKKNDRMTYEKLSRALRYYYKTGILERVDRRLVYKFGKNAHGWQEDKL
The following applies: protein: recombinant; tags: N-terminal GST; dsDNA, one strand shown. Summed up: as §1

The next assay addresses T12, ETV3 (Homo sapiens, UniProt P41162-2 1-143).
T12 sequence: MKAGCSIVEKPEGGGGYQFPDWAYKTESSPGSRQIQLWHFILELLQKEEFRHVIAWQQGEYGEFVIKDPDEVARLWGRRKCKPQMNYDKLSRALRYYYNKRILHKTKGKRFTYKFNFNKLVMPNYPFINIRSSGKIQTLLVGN
The following applies: protein: recombinant; tags: N-terminal GST; dsDNA, one strand shown. The essentials: as §1

The next assay deals with ETV6 (Homo sapiens, UniProt P41212 1-452). The note with it: protein: recombinant; tags: N-terminal GST; dsDNA, one strand shown. The essentials: as §1
Sequence of ETV6 (P41212 whole entry): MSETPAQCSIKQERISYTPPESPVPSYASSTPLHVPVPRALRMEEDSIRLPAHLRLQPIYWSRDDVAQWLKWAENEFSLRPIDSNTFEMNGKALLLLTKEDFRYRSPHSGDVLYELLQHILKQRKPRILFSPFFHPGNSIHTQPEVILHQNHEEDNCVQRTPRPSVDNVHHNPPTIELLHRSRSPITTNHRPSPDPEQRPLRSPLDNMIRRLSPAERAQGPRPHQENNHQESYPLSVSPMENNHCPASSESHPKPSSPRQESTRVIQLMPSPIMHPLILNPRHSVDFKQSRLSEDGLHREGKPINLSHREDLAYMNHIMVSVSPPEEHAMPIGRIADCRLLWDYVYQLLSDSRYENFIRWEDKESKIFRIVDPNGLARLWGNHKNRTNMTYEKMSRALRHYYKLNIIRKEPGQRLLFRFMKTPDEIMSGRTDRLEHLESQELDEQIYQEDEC

Sequence of ETV1 (P50549 whole entry): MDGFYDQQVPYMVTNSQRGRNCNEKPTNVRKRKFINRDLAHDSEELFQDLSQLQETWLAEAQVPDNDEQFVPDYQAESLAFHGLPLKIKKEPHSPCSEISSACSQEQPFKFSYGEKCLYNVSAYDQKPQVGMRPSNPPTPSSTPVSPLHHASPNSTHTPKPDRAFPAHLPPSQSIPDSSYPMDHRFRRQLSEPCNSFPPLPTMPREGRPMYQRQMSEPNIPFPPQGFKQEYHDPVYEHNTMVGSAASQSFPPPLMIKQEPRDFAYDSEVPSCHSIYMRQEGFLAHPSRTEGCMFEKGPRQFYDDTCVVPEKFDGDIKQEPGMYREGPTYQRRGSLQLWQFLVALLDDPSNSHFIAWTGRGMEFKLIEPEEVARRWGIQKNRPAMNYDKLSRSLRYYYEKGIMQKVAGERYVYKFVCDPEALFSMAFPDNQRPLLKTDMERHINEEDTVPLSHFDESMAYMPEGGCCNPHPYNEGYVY
Sequence of HSF1 (Q00613 whole entry): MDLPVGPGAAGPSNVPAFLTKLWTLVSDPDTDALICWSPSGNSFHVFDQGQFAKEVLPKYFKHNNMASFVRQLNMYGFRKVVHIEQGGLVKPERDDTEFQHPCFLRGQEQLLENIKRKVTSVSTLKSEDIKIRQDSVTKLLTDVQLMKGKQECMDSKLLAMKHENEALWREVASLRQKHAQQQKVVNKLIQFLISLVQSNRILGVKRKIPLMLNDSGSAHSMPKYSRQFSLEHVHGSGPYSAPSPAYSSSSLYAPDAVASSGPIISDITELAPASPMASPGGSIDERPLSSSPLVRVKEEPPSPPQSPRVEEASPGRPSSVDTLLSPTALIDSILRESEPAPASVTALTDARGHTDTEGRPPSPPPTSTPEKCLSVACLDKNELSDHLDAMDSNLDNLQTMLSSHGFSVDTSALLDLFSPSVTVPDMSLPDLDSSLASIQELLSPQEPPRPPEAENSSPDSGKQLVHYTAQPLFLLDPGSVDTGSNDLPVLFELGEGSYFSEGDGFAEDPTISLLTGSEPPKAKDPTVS
Sequence of CRX (O43186 whole entry): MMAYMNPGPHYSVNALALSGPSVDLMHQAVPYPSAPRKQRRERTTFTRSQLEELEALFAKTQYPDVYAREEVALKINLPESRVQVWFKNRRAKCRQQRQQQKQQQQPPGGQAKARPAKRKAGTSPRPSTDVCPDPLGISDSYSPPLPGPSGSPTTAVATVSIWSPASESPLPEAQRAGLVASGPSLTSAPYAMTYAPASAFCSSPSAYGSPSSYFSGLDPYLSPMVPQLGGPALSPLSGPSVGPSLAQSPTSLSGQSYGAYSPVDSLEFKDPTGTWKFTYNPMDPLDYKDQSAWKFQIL
Sequence of ETV5 (P41161 whole entry): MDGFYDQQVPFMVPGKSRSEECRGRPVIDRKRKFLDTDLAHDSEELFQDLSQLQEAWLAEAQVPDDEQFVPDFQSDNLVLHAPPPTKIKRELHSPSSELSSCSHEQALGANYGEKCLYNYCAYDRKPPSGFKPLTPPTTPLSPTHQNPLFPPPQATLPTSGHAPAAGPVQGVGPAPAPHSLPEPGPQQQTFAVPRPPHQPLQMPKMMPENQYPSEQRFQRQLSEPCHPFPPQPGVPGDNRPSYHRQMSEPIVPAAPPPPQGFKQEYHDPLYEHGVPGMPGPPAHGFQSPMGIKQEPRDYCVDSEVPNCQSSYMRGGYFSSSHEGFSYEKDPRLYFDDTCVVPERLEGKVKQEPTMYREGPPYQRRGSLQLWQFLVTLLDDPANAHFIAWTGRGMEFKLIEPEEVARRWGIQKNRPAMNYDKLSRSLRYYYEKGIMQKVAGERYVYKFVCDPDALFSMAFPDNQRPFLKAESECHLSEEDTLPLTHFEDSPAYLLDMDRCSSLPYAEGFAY
Sequence of ELF4 (Q99607 whole entry): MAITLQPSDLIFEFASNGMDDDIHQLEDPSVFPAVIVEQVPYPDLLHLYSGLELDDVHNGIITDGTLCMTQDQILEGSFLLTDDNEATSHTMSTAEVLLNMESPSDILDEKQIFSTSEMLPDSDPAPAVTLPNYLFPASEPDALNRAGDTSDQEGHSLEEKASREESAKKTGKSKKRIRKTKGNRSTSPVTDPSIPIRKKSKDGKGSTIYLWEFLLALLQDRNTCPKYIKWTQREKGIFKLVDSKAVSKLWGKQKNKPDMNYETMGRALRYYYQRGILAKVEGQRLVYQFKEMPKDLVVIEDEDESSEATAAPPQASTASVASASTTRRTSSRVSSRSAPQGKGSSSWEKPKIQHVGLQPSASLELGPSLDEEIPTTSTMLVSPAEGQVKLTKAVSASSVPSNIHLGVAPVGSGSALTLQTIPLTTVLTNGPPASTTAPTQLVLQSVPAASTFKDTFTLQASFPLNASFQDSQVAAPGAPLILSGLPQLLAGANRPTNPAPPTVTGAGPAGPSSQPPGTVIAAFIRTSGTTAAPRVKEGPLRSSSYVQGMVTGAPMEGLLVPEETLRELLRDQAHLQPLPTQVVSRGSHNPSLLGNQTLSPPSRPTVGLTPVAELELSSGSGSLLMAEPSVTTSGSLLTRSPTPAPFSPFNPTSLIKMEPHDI

Consider AACAAA, for which the binding signal was 1.2 fold enrichment (6-mer frequency, TF over GST control) in the assay with FEV; 1.11 fold enrichment (6-mer frequency, TF over GST control) in the assay with ETV5; 1.18 fold enrichment (6-mer frequency, TF over GST control) with HSF1; 1.14 fold enrichment (6-mer frequency, TF over GST control) with SPIC; 1.16 fold enrichment (6-mer frequency, TF over GST control) with ELF4; 1.17 fold enrichment (6-mer frequency, TF over GST control) with ELK4. Further, the binding signal with ETV2 is 1.26 fold enrichment (6-mer frequency, TF over GST control); with ELF3 it was 1.21 fold enrichment (6-mer frequency, TF over GST control); with CRX it was 1.14 fold enrichment (6-mer frequency, TF over GST control); with ETV1 it was 1.19 fold enrichment (6-mer frequency, TF over GST control); with ERF it was 1.2 fold enrichment (6-mer frequency, TF over GST control); with ETV3L, 1.14 fold enrichment (6-mer frequency, TF over GST control). For the same sequence, the binding signal with ETS2 is 1.22 fold enrichment (6-mer frequency, TF over GST control); with SPDEF, 1.11 fold enrichment (6-mer frequency, TF over GST control); in the assay with ETV7, 1.13 fold enrichment (6-mer frequency, TF over GST control); with ELF5, 1.16 fold enrichment (6-mer frequency, TF over GST control); in the assay with ETV3 it was 1.15 fold enrichment (6-mer frequency, TF over GST control); in the assay with ETV6 it was 1.18 fold enrichment (6-mer frequency, TF over GST control).
